According to ChEMBL document CHEMBL3988442, “University of Dundee, Small-Polar-MMV Screening Library” (2021):
Hit rate of the full screen: of about 48,000 compounds, about 13,000 (27%) showed an effect of 50% or more. The list shows a part of the results.

Each molecule was assayed on Wolbachia pipientis (assay: Anti-Wolbachia Cell-Based Screen). Settings: 5 µM.
Assay type: functional
Set-up: scale not given: in the data most compounds retested in dose-response had high values

Row | SMILES | Percent Effect [%]
1 | OCc1nnc2n1CCN(c1cnccn1)C2 | 108
2 | CC(C)c1nc(C2CCCN2CC(=O)N2CCNC2=O)no1 (stereo not given) | 0.9306
3 | COCCNC(=O)c1nc2c(s1)CCCN2c1ccc(C)nn1 | 1.037
4 | CC(C)Oc1cccc(C(=O)C2CCCN(C(=O)c3ncn[nH]3)C2)c1 (stereo not given) | -4.294
5 | CCCN(CCC)C1(Cc2cc(-c3cccc(O)c3)on2)COC1 | -7.184
6 | O=C(NS(=O)(=O)c1ccccc1Cl)c1cccc2c1OCCO2 | -4.478
7 | O=C(NCCc1cccs1)[C@H]1CO[C@H]2CCN(CC3CC3)C[C@H]2C1.O=C(O)C(F)(F)F | 100.3
8 | CNC(=O)C1CN(c2ccc(F)cc2)CCN1.Cl (stereo not given) | 158.3
9 | CNS(=O)(=O)c1ccccc1N1CCN(C(=O)C(C)C)CC1 | -15.34
10 | O=C1C(N2CCN(c3ccccc3Cl)CC2)CCN1C1CCOCC1 (stereo not given) | -17.41
11 | c1ccc(-c2nc(CN3CCCC(Cn4cncn4)C3)co2)cc1 (stereo not given) | 5.722
12 | CN(C)c1ncnc2c1CCN(S(=O)(=O)c1cccc3nsnc13)C2 | 10.74
13 | Cn1c2ccccc2c2ncn(CCN3CCOCC3)c(=O)c21 | 100.8
14 | CCC(C(=O)N(Cc1ccccn1)C1CCCCC1)n1cccn1 (stereo not given) | 5.317
15 | O=C(CCNC(=O)c1cccc(OC(F)F)c1)Nc1cccnc1 | 104.3
16 | O=S1(=O)C[C@@H]2[C@H](C1)N(Cc1cc(F)cc(Cl)c1)CCN2CCO | 3.698
17 | O=C(O)C(F)(F)F.O=C(c1cccnc1)N1CCCC2(CCN(c3ccsc3)C2=O)C1 (stereo not given) | 9.95
18 | CCc1nnc(CN2CCc3[nH]c(-c4ccc(OC)cc4)nc3C2)o1 | -0.2672

Row | SMILES | Percent Effect [%]
19 | CCn1ccnc1CNCC1CCCN1c1cccnn1 (stereo not given) | -7.119
20 | Cc1ccc(C(=O)O)cc1S(=O)(=O)N(C)c1cccc(C#N)c1 | 8.363
21 | O=C(CCc1ccccn1)N1CCCN(C(=O)CC2CCCC2)CC1 | 129.1
22 | Cc1cc(NCCS(C)(=O)=O)nc2ccccc12 | 2.58
23 | OCCN1CCN(Cc2cnc3c(-c4ccccc4)cnn3c2)CC1 | -3.434
24 | Cn1nnnc1SCCNC(=O)CC1CCc2ccccc21 (stereo not given) | 1.963
25 | CCc1nc(CN(C)C(=O)C2CCC(=O)N(CC3CCCCC3)C2)no1 (stereo not given) | -15.94
26 | CC(NC(=O)CCC(=O)c1cccs1)c1nnc2n1CCC2 (stereo not given) | 109.2
27 | CN(C)C(=O)N1CCN(Cc2cnc(-c3ccsc3)s2)CC1 | -2.871
28 | CCOc1ccnc(N2CCN(C(=O)c3cccnc3O)CC2)n1 | -0.2095
29 | CN1CC2(CCN(Cc3ccoc3)CC2)COc2ccccc2S1(=O)=O.O=C(O)C(F)(F)F | 1.89
30 | Oc1nc(N2CCOCC2)nc2c1CCN(Cc1ccc(F)cc1)CC2 | 116.9
31 | O=C1c2cccnc2OC(CN2CCOCC2)CN1CC1CC1 (stereo not given) | 142
32 | CCN1CC2(CCC1=O)CCN(c1ccc(C(C)=O)cn1)CC2 | 0.06704
33 | NC(=O)N1CCCC(C(=O)NCc2noc(Cc3ccccc3)n2)C1 (stereo not given) | 9.14
34 | O=C(O)C(F)(F)F.O=C(O)c1cc2c(nc1-c1ccsc1)CCN(C(=O)C1CC1)CC2 | -4.061
35 | Cc1nccn1CC1CCCN(C(=O)Cc2ccsc2)C1 (stereo not given) | 91.27
